# Paper PMC7862700, “An all-to-all approach to the identification of sequence-specific readers for epigenetic DNA modifications on cytosine”
# Key:
# Test in all cases: DAPPL (digital affinity profiling via proximity ligation, sequencing); 10 mM Tris-HCl pH 7.5, 50 mM NaCl, 1 mM DTT, 4% glycerol, room temperature, 30 min; GST-TFs on glutathione beads, 16-mer random dsDNA library, 0.1% formaldehyde crosslink after washing; high values mean tight binding
# [1] = target: T1, FEV (Homo sapiens, UniProt Q99581 1-238); settings: protein: recombinant; tags: N-terminal GST; dsDNA, one strand shown
# T1 sequence: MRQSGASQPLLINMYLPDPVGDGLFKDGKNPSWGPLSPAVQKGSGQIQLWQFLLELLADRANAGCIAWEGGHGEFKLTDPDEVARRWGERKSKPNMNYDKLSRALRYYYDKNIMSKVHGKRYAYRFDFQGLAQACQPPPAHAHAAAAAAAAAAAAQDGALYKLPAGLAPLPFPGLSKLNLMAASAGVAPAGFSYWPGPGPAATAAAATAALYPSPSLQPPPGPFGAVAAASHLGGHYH
# Procedure, shortened: (§1)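 In yeast, human transcription factors were expressed with a GST fusion, then pulled down on glutathione beads and given DNA barcodes. Pooled with a tag-only sample, they were exposed to 200 nmole of a 16-mer random double-stranded DNA library (Tris/NaCl/DTT/glycerol buffer, room temperature, 30 min), washed, crosslinked with 0.1% formaldehyde, proximity-ligated using BsaI/T4 ligase for 1 h at 37 °C, PCR-amplified and read on an Illumina NextSeq500. Each hexamer's frequency of reads for a factor, divided by the matching frequency for the tag-only sample, gives the binding signal.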
# [2] = target: ETV5 (Homo sapiens, UniProt P41161 1-510); settings: protein: recombinant; tags: N-terminal GST; dsDNA, one strand shown
# Chain of ETV5 (P41161 whole entry): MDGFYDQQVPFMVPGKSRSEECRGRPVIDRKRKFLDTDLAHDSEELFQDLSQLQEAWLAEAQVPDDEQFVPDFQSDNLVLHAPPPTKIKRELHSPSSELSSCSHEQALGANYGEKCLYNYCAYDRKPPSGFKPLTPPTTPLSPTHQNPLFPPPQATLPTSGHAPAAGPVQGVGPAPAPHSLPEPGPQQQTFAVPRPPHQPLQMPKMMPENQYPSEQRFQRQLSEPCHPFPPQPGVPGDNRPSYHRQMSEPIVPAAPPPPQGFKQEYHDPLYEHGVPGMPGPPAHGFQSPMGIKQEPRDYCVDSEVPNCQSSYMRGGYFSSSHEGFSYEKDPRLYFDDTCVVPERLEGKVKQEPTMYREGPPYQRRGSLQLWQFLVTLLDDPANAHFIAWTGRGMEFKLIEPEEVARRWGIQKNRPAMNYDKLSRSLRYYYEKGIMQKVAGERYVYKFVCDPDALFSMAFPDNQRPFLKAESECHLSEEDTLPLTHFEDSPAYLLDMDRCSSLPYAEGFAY
# Procedure, shortened: as §1
# [3] = target: HSF1 (Homo sapiens, UniProt Q00613 1-529); settings: protein: recombinant; tags: N-terminal GST; chain copies: 3; dsDNA, one strand shown
# Chain of HSF1 (Q00613 whole entry): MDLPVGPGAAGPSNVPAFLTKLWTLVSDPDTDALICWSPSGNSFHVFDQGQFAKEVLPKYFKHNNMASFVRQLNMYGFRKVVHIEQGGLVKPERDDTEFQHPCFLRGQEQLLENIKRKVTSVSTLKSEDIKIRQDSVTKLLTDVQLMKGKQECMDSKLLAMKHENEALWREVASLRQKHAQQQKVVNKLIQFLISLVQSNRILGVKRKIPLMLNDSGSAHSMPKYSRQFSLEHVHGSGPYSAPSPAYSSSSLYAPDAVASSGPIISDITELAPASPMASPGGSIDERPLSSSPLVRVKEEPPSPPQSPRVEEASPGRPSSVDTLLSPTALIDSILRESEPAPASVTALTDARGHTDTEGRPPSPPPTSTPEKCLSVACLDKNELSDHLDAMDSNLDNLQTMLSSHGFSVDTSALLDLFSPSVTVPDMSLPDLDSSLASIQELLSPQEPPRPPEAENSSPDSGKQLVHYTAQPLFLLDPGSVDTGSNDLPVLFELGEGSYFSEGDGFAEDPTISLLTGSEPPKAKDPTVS
# Procedure, shortened: as §1
# [4] = target: T2, SPIC (Homo sapiens, UniProt Q8N5J4 1-248); settings: protein: recombinant; tags: N-terminal GST; dsDNA, one strand shown
# T2 sequence: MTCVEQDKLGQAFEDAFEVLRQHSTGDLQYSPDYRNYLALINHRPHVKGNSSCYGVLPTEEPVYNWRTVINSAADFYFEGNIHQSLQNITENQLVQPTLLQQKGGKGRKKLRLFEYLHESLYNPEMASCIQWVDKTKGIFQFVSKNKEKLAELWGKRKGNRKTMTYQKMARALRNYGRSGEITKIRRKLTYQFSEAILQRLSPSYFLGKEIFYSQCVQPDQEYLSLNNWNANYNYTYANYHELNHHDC
# Procedure, shortened: as §1
# [5] = target: ELF4 (Homo sapiens, UniProt Q99607 1-663); settings: protein: recombinant; tags: N-terminal GST; dsDNA, one strand shown
# Chain of ELF4 (Q99607 whole entry): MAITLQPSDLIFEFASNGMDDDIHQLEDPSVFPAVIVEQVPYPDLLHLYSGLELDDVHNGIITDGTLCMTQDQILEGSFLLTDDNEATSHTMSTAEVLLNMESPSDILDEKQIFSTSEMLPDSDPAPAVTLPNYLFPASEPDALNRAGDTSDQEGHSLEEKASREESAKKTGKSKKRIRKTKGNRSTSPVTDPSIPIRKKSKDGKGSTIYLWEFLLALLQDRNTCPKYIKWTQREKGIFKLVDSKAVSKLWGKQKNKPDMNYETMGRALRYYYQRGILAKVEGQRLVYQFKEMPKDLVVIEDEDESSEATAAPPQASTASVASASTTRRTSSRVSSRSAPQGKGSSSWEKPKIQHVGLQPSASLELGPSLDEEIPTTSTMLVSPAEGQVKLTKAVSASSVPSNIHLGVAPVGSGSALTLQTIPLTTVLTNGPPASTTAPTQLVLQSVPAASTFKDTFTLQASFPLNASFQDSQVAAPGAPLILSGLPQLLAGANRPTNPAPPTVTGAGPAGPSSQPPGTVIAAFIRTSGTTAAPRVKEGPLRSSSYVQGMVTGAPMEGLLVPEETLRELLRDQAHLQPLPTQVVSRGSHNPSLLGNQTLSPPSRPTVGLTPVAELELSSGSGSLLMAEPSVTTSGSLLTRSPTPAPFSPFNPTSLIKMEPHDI
# Procedure, shortened: as §1
# [6] = target: T3, ELK4 (Homo sapiens, UniProt P28324-2 1-405); settings: protein: recombinant; tags: N-terminal GST; dsDNA, one strand shown
# T3 sequence: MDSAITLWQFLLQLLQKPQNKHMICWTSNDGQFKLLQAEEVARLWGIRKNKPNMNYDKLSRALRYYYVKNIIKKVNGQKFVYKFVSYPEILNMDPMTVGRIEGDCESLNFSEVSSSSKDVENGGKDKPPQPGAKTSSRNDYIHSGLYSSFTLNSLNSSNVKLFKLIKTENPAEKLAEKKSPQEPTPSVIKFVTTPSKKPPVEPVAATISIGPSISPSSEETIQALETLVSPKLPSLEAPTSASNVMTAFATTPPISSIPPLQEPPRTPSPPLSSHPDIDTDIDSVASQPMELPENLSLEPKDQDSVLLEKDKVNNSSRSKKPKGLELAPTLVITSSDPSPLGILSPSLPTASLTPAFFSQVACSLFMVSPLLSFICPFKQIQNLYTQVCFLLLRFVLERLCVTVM
# Procedure, shortened: as §1
# [7] = target: T4, ETV2 (Homo sapiens, UniProt O00321 1-342); settings: protein: recombinant; tags: N-terminal GST; dsDNA, one strand shown
# T4 sequence: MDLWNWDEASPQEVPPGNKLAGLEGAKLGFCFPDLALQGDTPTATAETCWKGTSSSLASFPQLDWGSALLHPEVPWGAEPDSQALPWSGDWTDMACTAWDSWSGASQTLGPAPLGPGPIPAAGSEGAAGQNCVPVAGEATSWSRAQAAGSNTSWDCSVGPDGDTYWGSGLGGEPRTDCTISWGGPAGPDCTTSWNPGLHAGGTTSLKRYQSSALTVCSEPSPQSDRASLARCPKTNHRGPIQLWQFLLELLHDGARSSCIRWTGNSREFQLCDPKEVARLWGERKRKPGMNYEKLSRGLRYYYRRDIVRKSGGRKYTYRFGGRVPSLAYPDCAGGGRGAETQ
# Procedure, shortened: as §1
# [8] = target: T5, ELF3 (Homo sapiens, UniProt P78545 1-371); settings: protein: recombinant; tags: N-terminal GST; dsDNA, one strand shown
# T5 sequence: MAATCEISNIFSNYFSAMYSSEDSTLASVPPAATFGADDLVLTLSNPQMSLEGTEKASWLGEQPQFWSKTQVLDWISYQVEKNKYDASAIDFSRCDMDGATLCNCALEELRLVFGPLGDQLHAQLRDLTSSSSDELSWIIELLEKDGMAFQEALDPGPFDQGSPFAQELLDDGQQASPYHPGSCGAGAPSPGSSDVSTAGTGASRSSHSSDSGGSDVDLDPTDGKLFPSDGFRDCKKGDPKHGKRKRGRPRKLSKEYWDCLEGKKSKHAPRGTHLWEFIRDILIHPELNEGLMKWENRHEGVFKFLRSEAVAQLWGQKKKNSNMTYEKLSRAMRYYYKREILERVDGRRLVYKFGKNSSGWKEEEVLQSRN
# Procedure, shortened: as §1
# [9] = target: ETV1 (Homo sapiens, UniProt P50549 1-477); settings: protein: recombinant; tags: N-terminal GST; dsDNA, one strand shown
# Chain of ETV1 (P50549 whole entry): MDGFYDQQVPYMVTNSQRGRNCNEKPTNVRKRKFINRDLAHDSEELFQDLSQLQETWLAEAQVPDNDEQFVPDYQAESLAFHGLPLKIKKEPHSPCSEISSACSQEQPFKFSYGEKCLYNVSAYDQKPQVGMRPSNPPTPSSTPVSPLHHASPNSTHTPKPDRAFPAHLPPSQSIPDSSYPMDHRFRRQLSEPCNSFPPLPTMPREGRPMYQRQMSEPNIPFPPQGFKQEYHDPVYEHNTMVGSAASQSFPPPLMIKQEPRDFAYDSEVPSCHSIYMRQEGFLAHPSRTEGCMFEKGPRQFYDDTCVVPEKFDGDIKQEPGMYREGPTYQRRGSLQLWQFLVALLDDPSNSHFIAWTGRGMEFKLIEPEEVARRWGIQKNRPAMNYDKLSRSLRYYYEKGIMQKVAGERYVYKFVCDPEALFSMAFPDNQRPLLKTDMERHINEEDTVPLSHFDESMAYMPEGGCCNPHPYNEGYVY
# Procedure, shortened: as §1
# [10] = target: T6, ERF (Homo sapiens, UniProt P50548 1-548); settings: protein: recombinant; tags: N-terminal GST; dsDNA, one strand shown
# T6 sequence: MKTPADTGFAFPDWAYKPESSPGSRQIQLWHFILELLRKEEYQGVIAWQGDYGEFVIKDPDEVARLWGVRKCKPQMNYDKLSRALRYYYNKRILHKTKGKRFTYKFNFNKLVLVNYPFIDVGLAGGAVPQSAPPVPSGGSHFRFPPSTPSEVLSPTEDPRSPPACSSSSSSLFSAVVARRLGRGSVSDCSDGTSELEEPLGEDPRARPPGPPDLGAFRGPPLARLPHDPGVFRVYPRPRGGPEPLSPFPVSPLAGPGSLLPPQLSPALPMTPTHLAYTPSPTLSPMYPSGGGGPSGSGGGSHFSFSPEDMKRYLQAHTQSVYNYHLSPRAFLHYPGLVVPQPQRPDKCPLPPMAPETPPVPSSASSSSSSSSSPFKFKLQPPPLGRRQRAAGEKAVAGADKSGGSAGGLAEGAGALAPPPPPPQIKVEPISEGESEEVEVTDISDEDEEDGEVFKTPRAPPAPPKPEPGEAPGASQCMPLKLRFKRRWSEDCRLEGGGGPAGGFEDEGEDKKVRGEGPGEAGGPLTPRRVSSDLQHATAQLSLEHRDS
# Procedure, shortened: as §1
# [11] = target: T7, ETV3L (Homo sapiens, UniProt Q6ZN32 1-361); settings: protein: recombinant; tags: N-terminal GST; dsDNA, one strand shown
# T7 sequence: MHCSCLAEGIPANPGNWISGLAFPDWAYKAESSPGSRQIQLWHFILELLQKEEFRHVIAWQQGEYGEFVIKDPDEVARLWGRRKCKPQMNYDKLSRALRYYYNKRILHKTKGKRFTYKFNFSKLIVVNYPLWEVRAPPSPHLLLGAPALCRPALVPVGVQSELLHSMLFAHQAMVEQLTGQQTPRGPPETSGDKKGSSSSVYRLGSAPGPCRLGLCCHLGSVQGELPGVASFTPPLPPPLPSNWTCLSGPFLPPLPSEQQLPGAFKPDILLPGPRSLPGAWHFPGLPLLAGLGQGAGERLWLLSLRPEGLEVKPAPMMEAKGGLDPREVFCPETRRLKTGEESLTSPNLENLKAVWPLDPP
# Procedure, shortened: as §1
# [12] = target: T8, ETS2 (Homo sapiens, UniProt P15036 1-469); settings: protein: recombinant; tags: N-terminal GST; dsDNA, one strand shown
# T8 sequence: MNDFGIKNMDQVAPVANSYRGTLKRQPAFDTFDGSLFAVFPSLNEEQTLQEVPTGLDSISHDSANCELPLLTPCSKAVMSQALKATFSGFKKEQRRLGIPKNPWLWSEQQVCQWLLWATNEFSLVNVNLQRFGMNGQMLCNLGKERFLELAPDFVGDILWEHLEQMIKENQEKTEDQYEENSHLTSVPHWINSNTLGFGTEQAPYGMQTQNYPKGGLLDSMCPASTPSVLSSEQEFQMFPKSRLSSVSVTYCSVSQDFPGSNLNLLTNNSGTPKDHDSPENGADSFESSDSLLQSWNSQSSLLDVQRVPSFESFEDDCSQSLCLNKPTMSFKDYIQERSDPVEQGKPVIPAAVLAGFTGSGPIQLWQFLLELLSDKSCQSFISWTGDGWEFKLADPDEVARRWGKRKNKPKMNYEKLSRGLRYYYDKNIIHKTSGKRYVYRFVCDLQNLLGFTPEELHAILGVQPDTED
# Procedure, shortened: as §1
# [13] = target: T9, SPDEF (Homo sapiens, UniProt O95238 1-335); settings: protein: recombinant; tags: N-terminal GST; dsDNA, one strand shown
# T9 sequence: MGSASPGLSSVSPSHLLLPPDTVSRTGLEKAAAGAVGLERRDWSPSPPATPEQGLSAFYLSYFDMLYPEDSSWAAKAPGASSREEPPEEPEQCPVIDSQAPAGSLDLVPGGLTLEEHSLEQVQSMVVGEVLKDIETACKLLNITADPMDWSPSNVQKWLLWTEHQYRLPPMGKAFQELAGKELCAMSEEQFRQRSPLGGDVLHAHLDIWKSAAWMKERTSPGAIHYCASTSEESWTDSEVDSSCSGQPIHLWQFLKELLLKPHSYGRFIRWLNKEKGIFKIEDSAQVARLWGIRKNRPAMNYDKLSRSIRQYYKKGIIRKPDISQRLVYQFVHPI
# Procedure, shortened: as §1
# [14] = target: T10, ETV7 (Homo sapiens, UniProt Q9Y603 1-341); settings: protein: recombinant; tags: N-terminal GST; dsDNA, one strand shown
# T10 sequence: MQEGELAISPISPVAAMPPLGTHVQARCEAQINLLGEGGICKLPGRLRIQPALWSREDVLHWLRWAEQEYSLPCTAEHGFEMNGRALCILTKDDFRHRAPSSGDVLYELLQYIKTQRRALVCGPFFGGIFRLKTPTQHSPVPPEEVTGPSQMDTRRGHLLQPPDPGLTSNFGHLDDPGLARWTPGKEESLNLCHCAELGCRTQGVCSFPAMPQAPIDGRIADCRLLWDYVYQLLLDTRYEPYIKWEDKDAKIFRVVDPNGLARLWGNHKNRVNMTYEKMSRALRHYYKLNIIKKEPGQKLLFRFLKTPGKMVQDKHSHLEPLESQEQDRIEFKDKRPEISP
# Procedure, shortened: as §1
# [15] = target: T11, ELF5 (Homo sapiens, UniProt Q9UKW6-2 1-255); settings: protein: recombinant; tags: N-terminal GST; dsDNA, one strand shown
# T11 sequence: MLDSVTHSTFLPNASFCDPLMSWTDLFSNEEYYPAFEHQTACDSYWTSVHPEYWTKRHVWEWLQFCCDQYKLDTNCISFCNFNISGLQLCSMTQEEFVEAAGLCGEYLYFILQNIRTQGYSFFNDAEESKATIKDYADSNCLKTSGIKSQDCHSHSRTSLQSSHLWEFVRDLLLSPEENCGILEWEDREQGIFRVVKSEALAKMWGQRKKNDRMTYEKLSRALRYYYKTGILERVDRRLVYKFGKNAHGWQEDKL
# Procedure, shortened: as §1
# [16] = target: T12, ETV3 (Homo sapiens, UniProt P41162-2 1-143); settings: protein: recombinant; tags: N-terminal GST; dsDNA, one strand shown
# T12 sequence: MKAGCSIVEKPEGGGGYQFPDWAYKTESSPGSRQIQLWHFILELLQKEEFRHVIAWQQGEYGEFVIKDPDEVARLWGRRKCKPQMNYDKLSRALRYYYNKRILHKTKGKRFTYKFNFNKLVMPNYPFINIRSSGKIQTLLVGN
# Procedure, shortened: as §1
# [17] = target: ETV6 (Homo sapiens, UniProt P41212 1-452); settings: protein: recombinant; tags: N-terminal GST; dsDNA, one strand shown
# Chain of ETV6 (P41212 whole entry): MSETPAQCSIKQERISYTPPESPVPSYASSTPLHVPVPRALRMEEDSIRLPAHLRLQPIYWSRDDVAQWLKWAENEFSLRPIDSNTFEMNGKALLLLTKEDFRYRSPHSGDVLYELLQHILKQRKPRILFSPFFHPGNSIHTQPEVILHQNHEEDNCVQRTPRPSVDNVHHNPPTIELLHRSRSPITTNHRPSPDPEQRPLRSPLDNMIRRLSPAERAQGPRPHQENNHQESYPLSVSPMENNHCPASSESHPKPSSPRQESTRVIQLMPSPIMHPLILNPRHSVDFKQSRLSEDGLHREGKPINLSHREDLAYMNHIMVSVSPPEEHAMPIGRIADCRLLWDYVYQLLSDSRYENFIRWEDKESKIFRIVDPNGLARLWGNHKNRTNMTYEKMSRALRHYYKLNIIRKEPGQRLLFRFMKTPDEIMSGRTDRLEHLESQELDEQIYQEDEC
# Procedure, shortened: as §1
sequence,measurement,setting,value
GTTCAC,binding signal,[1],"1.3 fold enrichment (6-mer frequency, TF over GST control)"
same,binding signal,[2],"1.2 fold enrichment (6-mer frequency, TF over GST control)"
same,binding signal,[3],"1.06 fold enrichment (6-mer frequency, TF over GST control)"
same,binding signal,[4],"1.09 fold enrichment (6-mer frequency, TF over GST control)"
same,binding signal,[5],"1.25 fold enrichment (6-mer frequency, TF over GST control)"
same,binding signal,[6],"1.29 fold enrichment (6-mer frequency, TF over GST control)"
same,binding signal,[7],"1.22 fold enrichment (6-mer frequency, TF over GST control)"
same,binding signal,[8],"1.12 fold enrichment (6-mer frequency, TF over GST control)"
same,binding signal,[9],"1.19 fold enrichment (6-mer frequency, TF over GST control)"
same,binding signal,[10],"1.29 fold enrichment (6-mer frequency, TF over GST control)"
same,binding signal,[11],"1.25 fold enrichment (6-mer frequency, TF over GST control)"
same,binding signal,[12],"1.28 fold enrichment (6-mer frequency, TF over GST control)"
same,binding signal,[13],"1.23 fold enrichment (6-mer frequency, TF over GST control)"
same,binding signal,[14],"1.29 fold enrichment (6-mer frequency, TF over GST control)"
same,binding signal,[15],"1.13 fold enrichment (6-mer frequency, TF over GST control)"
same,binding signal,[16],"1.19 fold enrichment (6-mer frequency, TF over GST control)"
same,binding signal,[17],"1.2 fold enrichment (6-mer frequency, TF over GST control)"
